Measurements published in the supplement of paper PMC3334620.
Over roughly 33,000 sequences, “E-score (-0.5 to 0.5)” has its median near -0.054; the highest 2% begin near 0.39. Shown is part of a subset that was picked to be rich in the highest values.

biological target: Ylr278c (UniProt Q05854); experiment: PBM E-score (8-mer binding enrichment) (E-score (-0.5 to 0.5)); higher = stronger / more preferred TF binding; conditions: protein concentration: 200 nM; construct: GST-DNA-binding domain
Procedure, shortened: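 E-scores (a modified Wilcoxon-Mann-Whitney statistic) were assigned by the Universal PBM Analysis Suite to every ungapped eight-base word pooled with its reverse complement. The input came from universal all-10-mer Agilent arrays made double-stranded by primer extension and probed with GST-tagged yeast transcription factors at about 100-200 nM. Fluorescent anti-GST detected bound protein, and masliner normalised the scans.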

Sequence of UniProt Q05854 (Q05854 whole entry, the tested form may be a part): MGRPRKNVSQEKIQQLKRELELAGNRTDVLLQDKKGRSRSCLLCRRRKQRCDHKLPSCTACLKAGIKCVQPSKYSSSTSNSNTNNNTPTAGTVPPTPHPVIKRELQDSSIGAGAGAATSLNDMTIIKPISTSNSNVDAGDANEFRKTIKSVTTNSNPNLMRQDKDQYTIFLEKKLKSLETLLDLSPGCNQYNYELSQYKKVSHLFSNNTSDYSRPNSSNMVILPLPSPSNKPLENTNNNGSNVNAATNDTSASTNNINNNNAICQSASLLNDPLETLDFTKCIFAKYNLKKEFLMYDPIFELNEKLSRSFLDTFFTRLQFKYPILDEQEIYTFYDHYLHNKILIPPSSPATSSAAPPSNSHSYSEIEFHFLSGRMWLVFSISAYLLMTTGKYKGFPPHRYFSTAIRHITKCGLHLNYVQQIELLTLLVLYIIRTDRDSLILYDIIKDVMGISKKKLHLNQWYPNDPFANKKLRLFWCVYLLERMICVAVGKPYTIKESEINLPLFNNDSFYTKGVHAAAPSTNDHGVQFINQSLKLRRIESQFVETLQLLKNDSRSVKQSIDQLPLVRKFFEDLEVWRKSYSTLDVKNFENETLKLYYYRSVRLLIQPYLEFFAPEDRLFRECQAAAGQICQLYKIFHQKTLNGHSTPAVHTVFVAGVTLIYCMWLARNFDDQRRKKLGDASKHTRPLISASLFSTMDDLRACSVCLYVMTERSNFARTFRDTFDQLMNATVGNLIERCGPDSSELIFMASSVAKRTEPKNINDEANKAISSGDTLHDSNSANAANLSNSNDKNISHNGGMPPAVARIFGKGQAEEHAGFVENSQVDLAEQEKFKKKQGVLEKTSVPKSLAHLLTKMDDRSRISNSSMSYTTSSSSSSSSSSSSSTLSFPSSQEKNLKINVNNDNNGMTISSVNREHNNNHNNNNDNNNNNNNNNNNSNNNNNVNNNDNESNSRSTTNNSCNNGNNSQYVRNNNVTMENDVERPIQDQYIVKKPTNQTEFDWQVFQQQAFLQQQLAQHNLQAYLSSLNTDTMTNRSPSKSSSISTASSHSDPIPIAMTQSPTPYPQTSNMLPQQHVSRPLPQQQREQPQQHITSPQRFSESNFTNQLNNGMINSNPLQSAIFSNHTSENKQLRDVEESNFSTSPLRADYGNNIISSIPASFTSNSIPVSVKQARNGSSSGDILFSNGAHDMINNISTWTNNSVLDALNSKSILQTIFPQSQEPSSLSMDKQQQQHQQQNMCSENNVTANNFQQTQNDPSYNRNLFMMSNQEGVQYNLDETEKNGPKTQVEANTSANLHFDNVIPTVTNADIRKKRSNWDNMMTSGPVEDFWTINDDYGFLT

Sequence	PBM E-score
GGGAATAA	0.261
GGCCGGCC	0.372
AACCCCGA	0.431
CCTCGGCG	0.359
GGGAGTTA	0.195
AGTCGGCG	0.215
CATCGGAG	0.457
ATCTGTGG	-0.141
AGCTCACC	-0.00625
AACTCCAT	0.214
GAGTCGCC	0.0773
CGCTTTCC	0.143
ATAGTGGC	-0.179
CCCGGCGG	0.396
AACCCCGC	0.41
ATCCCGCC	0.297
AGTCCGCA	0.372
AAGCTTGA	-0.0383
CACCTCCA	0.0316
GCCGGATA	0.4
CGTATCCC	0.048
AGAAGAGG	-0.194
TACGGTCA	0.0722
AATAGATA	-0.126
GCCCGAAC	0.215

Sequence	PBM E-score
AACGCGGC	0.183
AACTTCCT	0.00298
CGAGTCAG	-0.151
TCTCCGAA	0.455
GAGGCCGA	0.217
CGGAGCGA	0.415
GGGAGGTA	-0.0269
ATCGGGGG	0.209
CATATGGC	-0.0951
TCAATTCA	-0.0799
CAGTCCGC	0.202
ATCGGAAT	0.443
CCGCCGTA	0.354
GTACGGAC	0.249
ATCCCTAA	-0.254
GGCCCGCA	0.188
TTAACCAA	-0.136
CCACTGAG	-0.208
ACAATCGA	-0.178
CTGACTTC	0.088
CAGGACCG	0.0623
CTTGCAAA	0.034
AGATCCGC	0.37
CGGCGGAG	0.461
ATTTAAGA	-0.154

Sequence	PBM E-score
CGCAATTC	0.201
CCCTCCCA	0.0446
CCCGGGAG	0.294
AAACCCAA	0.0205
AGGAAATA	0.0859
CCCGGAAC	0.4
CTTCTAGA	-0.215
CGAGTCCG	0.391
GTTCGCAA	-0.0313
GAGTCTCC	0.291
GTTCCGTA	0.264
TATCCTGA	-0.121
GGTCGGAA	0.338
AATTCCTG	0.0336
CGGAACTC	0.409
CGGAGAGA	0.402
GGAGCGGA	0.396
ACACCACT	-0.0175
CTTAGTCA	-0.184
GTGGCAAC	-0.0372
ATAGGACA	-0.311
CGCCGGCA	0.39
AGTGCGGG	0.258
CGAGCAAC	-0.00501
AGTCAGCG	0.0403

Sequence	PBM E-score
CCGCGGCG	0.364
AAGTTCCG	0.42
CATCGGAC	0.424
ACGGAAGA	0.169
CGGGCCCA	0.091
CTCTTTTC	-0.0672
ACCCCGGT	0.385
GGCGTGTA	-0.155
CGCTTCTC	0.168
TCATTCAA	-0.146
CATTTCCA	-0.0597
CCATCGGC	0.282
AGACTCCG	0.418
ATCGCCGA	0.373
AAGTCCCT	-0.213
CAAGCCGG	0.263
CCCGCGGA	0.409
CTAGCGGC	0.0333
CATCCGTA	0.183
GCGGACTA	0.384
GCGCCGGA	0.432
GGATGCCA	-0.277
AAAATCCC	0.263
ACCTTGTC	-0.192
AAGCGTTG	-0.256

Sequence	PBM E-score
AGTTCACC	0.126
TATCCGCA	0.271
ACAAAGCG	-0.0993
CAACTGCC	-0.00091
CACGGATA	0.196
ACAGACCA	-0.0751
GGGATTTA	0.287
AATCCGAG	0.288
AGTCCGAA	0.425
CACCGGAA	0.427
ACGCTCCG	0.399
CGGACATA	0.454
TAGCTAGA	-0.285
GGGACAAC	-0.104
AAATCCGA	0.449
CGGACTCC	0.423
ATTGTCCA	-0.113
GTCCGGAA	0.44
CTCGGTGC	0.0178
AATGCCGG	0.421
CGTTCCGA	0.288
AACGCCGC	0.339
CAATCCGC	0.197
GAATCCGC	0.259
ACTCCTGA	0.0258

Sequence	PBM E-score
AGCCCGGA	0.448
CGGAGTCC	0.464
ATCCGTAA	0.155
CCTCCAGC	-0.37
ATCTCAAC	-0.00641
GATGACGC	-0.146
AATTTCTC	0.121
CTCAGCCA	-0.0917
GGGCTCAA	-0.00819
AAACCCCG	0.449
CAACGGCG	0.207
AGCGGAGG	0.302
ATTCGCTA	-0.0743
TGGAGGAA	-0.131
CGACTGTA	-0.139
ATGGAGTA	0.0152
AGGGGTGC	-0.114
CAGAAATA	0.0765
CCACTTCC	0.0941
TCATCGCA	-0.0812
ACAGGCAA	-0.209
GCTATCAC	-0.108
CCATAGGG	-0.154
CCTCCTAA	-0.122
GAGACTCC	0.249

Sequence	PBM E-score
ATCCGCAC	0.299
TAGTCGGA	0.414
AAAATCCG	0.451
GACCGGTA	0.0914
CGGGAATA	0.374
CTTTCCGC	0.332
ACTGTGGC	-0.32
CGAACGCA	0.106
TCGGGTCA	0.232
GCGTGAGA	-0.0361
GCCGATGA	0.298
TAAGGGCA	-0.144
GCAGTTCC	0.169
TATCCCGA	0.258
ACTTTGCC	0.0108
ATCCGGCG	0.432
AAGAGACT	-0.101
ATTTCCAG	0.0814
ACACATCA	0.0404
ATCGGAAC	0.406
ACTTCAGG	-0.0351
AACGGAAA	0.374
ATCCGTCA	0.159
GCATCGGA	0.437
CAGCCGGA	0.434

Sequence	PBM E-score
GAGTGACA	-0.00079
GCCGGACC	0.376
CCTCTCAA	0.0673
GATCCGCC	0.276
TCCCTCAA	-0.106
CGGCCTTA	0.352
ATTTAAAA	0.114
AGCGGAAA	0.358
AGGCGGAG	0.39
GCCGCGGA	0.409
GACTCCAC	-0.0152
CGTCGGTC	0.215
AGCAATCA	-0.118
GTGGTATA	-0.188
CAGGAACA	-0.157
ATCCCGGA	0.44
TCGGCGAA	0.372
GCCGGGAA	0.329
AGCGGAAC	0.333
CTCAGGAA	-0.0459
AGTGCGTA	-0.0325
GCCCGGCC	0.32
GGGACTAA	-0.0466
CATGCTAG	-0.256
GTGGGTGA	0.0373

Sequence	PBM E-score
TAATCCGA	0.359
AACTCCCC	0.266
ACCTCCTG	-0.253
CGTCCGGA	0.43
ACTAAGGG	-0.0488
GGTTCGAA	0.0257
GTTTCGTA	0.0178
CATAGGAC	-0.146
CGCCGCCC	0.284
CCCTAGCG	-0.352
GAAGCTAC	-0.144
CTGAGTCC	0.00022
ACCGAGAA	0.109
TAGGTAAA	-0.0912
ACCAGATA	-0.0605
ATTTCCGA	0.446
ACTCCCCT	0.174
AGATCCGA	0.344
ACCGGACG	0.369
AGGACAAC	-0.163
CGAAAGCG	-0.00844
CACGGACA	0.317
ATTGAACC	-0.0437
CATGCCGG	0.368
AGCGAAGG	-0.0577

Sequence	PBM E-score
ACGCCGCT	0.224
CCGTCGGA	0.415
AGAGATTG	-0.112
CCGCTCCG	0.444
GGTCCGTA	0.304
CGCTCTAG	-0.113
GGGAGATA	-0.0385
CAATCATG	-0.214
GTACTTTA	-0.191
AACTGACC	0.152
AATCTCCG	0.484
AGTCCAAA	-0.107
GCCGACGA	0.248
CGGAGGCC	0.42
CTCGGACA	0.435
ATAGAGAC	-0.248
ACTCCGTG	0.449
AATCCGGC	0.425
CATCGCAA	-0.28
ATGGCTGG	-0.209
GCGGAAAA	0.379
CCGCTTGC	0.217
GTCGGACA	0.386
TAAGTGAA	-0.072
AGTGCGGA	0.394

Sequence	PBM E-score
ACTACAAA	-0.0603
ACGGCGCC	0.184
ATCGCCAC	-0.0201
ACGCGAGA	-0.171
ATTGCTCC	0.256
GAAACTCA	-0.0472
AACCGATA	0.0662
CTCCGGGA	0.468
AATCCGAA	0.39
ATCTGACG	-0.134
CCGCGGAC	0.429
AAGCCCGA	0.27
TCGGACGA	0.271
GACCCCGC	0.247
CATTCTCC	0.191
CGACGGAC	0.337
CAGAATCG	0.00258
AGGAGGAA	-0.165
TAATCGGA	0.417
AGCTAAGC	-0.164
TATCGGCA	0.264
CAACGCCG	0.318
AAGTCCGT	0.433
ATATCGGC	0.319
AGACACCT	-0.185

Sequence	PBM E-score
AATTCTCT	-0.113
GGATGGGA	0.0151
ATCCGACA	0.382
AGGAGTAC	-0.136
CAGGTCCG	0.353
AAAACTCC	0.386
CCATCAGC	-0.0147
AAGGGCTG	-0.213
AACGCGGA	0.397
CCTAGAAC	-0.0753
GACAATGC	0.0317
GATCTCAC	0.0769
TATCCACA	-0.144
ATAAGTAA	0.0323
CAGCACCC	-0.0668
ATGGCTAC	-0.185
AATCCGAC	0.402
CTGGAAAA	-0.00229
CCGGAGTC	0.451
ATCGGATC	0.33
CACCGGTC	0.183
CCACGGAC	0.272
ACCTCTTA	0.176
AGCAGGAT	-0.079
ATTAACCG	0.322

Sequence	PBM E-score
ACTCTCCG	0.405
CCCGGCAA	0.303
AACCCATC	-0.0461
AACCGGAT	0.367
CCTCGGAA	0.39
GTCACGAA	-0.0546
AAGGGCTA	-0.124
CCGGACCC	0.391
ACAACCGT	-0.251
GACAAGCC	-0.0446
CGGCCCCC	0.173
AGGCCGGG	0.258
ACTCAACT	0.0546
ATCTCCGG	0.493
GAGAGTTA	-0.158
AGTTCGGA	0.391
AGGAGGAC	-0.294
GTAAGAAA	-0.0755
ACGGAGGC	0.302
CAGAGACG	-0.0283
GTTGTGTA	-0.159
GCCCTCAC	-0.226
ATCCCGGC	0.391
ATCCGCCC	0.291
CGGAGATA	0.483

Sequence	PBM E-score
GGTTAGAA	-0.15
TCTCGGAA	0.414
GCTCCGCC	0.382
CCAGCTCC	0.22
CGTGATGC	0.073
ATCGGAGC	0.458
AATTAACA	-0.128
AATCCGCT	0.269
AGGTTCAG	0.0375
CGTGCCAA	-0.0693
CGTTAGAC	-0.0149
ACGTCCGC	0.299
TCCGACGA	0.397
CGATCGTA	0.00037
AGCGCGTA	-0.109
ATTCCCGA	0.338
AAACTCTG	-0.126
GGATCGGA	0.438
AGGAGCAC	-0.0853
